M1 ag = M1 muscarinic receptor agonism | CHO-M1 cells, Fluo-4 calcium fluorescence, agonist mode; stronger effect = higher value | B-score at 10 µM | actives 3% (n = 64,000);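 active means fluorescence rise, raw or as B-score row- and column-corrected plate score, outside the 99.7% band of its plate's samples, either direction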
M1 antagonist = blocks the rat M1 muscarinic receptor response to acetylcholine; P08482; CHO-M1 cells, Fluo-4 calcium, ACh EC80 antagonist mode; stronger effect = lower value; B-score at 10 µM; actives 3.4% (n = 64,000);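 active means calcium fluorescence response, raw or row-and-column corrected B-score, differing from the plate sample mean either way at a set confidence level, mostly lower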
D1 mod = allosteric modulators of human D1 dopamine receptor. AID 641. P21728. B-score at 10 µM. actives 5.9% (n = 58,000). HEK293 D1, CRE-luciferase, dopamine EC30 potentiation; actives deviate in either direction;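 active means luminescence count or its row- and column-corrected plate score outside the 99.7% band of the plate's sample wells, on either side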
Target sequence (P21728 whole entry, looked up): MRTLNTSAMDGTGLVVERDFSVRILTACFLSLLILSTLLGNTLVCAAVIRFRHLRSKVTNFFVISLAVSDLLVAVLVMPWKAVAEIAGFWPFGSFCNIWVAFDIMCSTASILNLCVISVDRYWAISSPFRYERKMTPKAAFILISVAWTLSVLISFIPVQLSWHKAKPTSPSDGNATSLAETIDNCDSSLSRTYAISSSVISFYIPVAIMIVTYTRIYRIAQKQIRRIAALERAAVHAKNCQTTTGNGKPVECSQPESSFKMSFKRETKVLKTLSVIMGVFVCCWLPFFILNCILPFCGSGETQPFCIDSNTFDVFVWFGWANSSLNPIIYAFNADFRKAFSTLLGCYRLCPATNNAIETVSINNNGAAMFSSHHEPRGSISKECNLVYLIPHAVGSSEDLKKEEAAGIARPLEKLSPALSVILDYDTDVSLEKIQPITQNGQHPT
mHtt clearance = compounds clearing mutant huntingtin protein. HeLa Exon1htt(103Q)mCFP, aggregate imaging; zero = plate's median compound well. inhibition, % at 1.5 µM. actives 0.42% (n = 47,000);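 active means inhibition of aggregate fluorescence above about 70%, also judged a hit by eye on the cell image, limit read from the data, passing the limit was not always enough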;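 further: cells exposed to compound for three days before fixation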
* hit, by the source's call. A selection: hits, their analogues and other compounds. The true share with any hit is near 9.1%.

How did Cc1ccc(C(=O)C2COC(=O)C2)cc1 (configuration not stated) do in these assays?
M1 ag: -0.52; M1 antagonist: 0.47; D1 mod: 1; mHtt clearance: 10

How did c1csc(-c2csc3ncnc(NCCCN4CCOCC4)c23)c1 do in these assays?
M1 ag: 2*; M1 antagonist: 0.011; D1 mod: 0.16; mHtt clearance: -38

Results for OCCn1c(-c2ccc3c(c2)OCO3)csc1=Nc1ccccc1 ?
M1 ag: 0.032; M1 antagonist: -0.48; D1 mod: -3.4*

How did CCOC(=O)CNC(=O)CSc1ncnc2c1cnn2-c1ccc(OC)cc1 do in these assays?
M1 ag: -1.5; M1 antagonist: -0.011; D1 mod: -2.8*

What do the screens show for `O=C(Cn1nnc(-c2ccccc2Cl)n1)N1CCN(S(=O)(=O)c2ccc(Cl)cc2)CC1`?
M1 ag: -0.048; M1 antagonist: -0.022; D1 mod: 0.031; mHtt clearance: 76*

What do the screens show for `N#CC1=C(N)C(C#N)(C#N)C(c2cccnc2)C2CCCC=C12` (configuration not stated)?
M1 ag: 7.9*; M1 antagonist: 1.4; D1 mod: -1.2

How did CC1CCCC(C)N1CCNC(=O)C1CCN(S(=O)(=O)N2CCCCC2)CC1 (configuration not stated) do in these assays?
M1 ag: -0.57; M1 antagonist: -1.3; D1 mod: 0.42; mHtt clearance: 18

What do the screens show for `Cc1nc2c(C(=O)N3CCCC3)cnn2c(C)c1Cc1c(F)cccc1Cl`?
mHtt clearance: -67

How did Cc1ccc(Cn2nnc3c(=O)[nH]c(C4CCCN(C(=O)Nc5ccc(F)cc5)C4)nc32)cc1 (configuration not stated) do in these assays?
M1 ag: -0.068; M1 antagonist: 0.002; D1 mod: 2.1

Results for Cc1nnc2ccc(N3CCCC3)nn12 ?
M1 ag: -0.3; M1 antagonist: 0.49; D1 mod: -0.21; mHtt clearance: 40

What do the screens show for `Brc1cnn(-c2nc(N3CCOCC3)nc(N3CCOCC3)n2)c1`?
M1 ag: 0.88; M1 antagonist: -0.38; D1 mod: 3.6*

Results for NC1=NC2(CCCCC2)n2c(nc3ccccc32)N1 ?
M1 ag: -1.2; M1 antagonist: -0.02; D1 mod: -4.6*; mHtt clearance: 25

How did O=S(=O)(c1cccs1)N1CN(CC2CCCO2)c2nc3ccccc3nc21 (configuration not stated) do in these assays?
M1 ag: 0.053; M1 antagonist: -0.1

How did O=C(NCc1ccccc1)NC1CCCCC1 do in these assays?
M1 ag: -1.4; M1 antagonist: 0.49; D1 mod: -0.6

What do the screens show for `Cc1ccc(-n2c(SCC(=O)Nc3ccc4c(c3)OCCO4)nnc2-c2ccco2)cc1`?
M1 ag: -0.43; M1 antagonist: -0.35; D1 mod: -0.65; mHtt clearance: 72*

Results for Cn1c(CN2CCCCC2)c(C#N)c2ccccc21 ?
M1 ag: 0.99; M1 antagonist: 0.012; D1 mod: -2.2*; mHtt clearance: -6

Results for O=C1C2Sc3[nH]c(=O)sc3C(c3ccccc3)C2C(=O)N1c1ccccc1 (configuration not stated) ?
mHtt clearance: 16

Results for O=C(Nc1nc2c(s1)CCCC2)c1ccc(Br)s1 ?
M1 ag: 0.12; M1 antagonist: -1.1; D1 mod: -4.4*

Results for COCCn1c(C)cc(C(=O)CSc2nnc3ccccn23)c1C ?
M1 ag: -0.022; M1 antagonist: 0.12; D1 mod: -7.3*

How did COC(=O)C1=C(C)Nc2nc(-c3ccccc3)nn2C1c1ccc(C)o1 (configuration not stated) do in these assays?
M1 ag: -0.17; M1 antagonist: -0.12; D1 mod: -7.3*

Results for O=C(C1CCN(S(=O)(=O)N2CCC3(CC2)OCCO3)CC1)N1CCN(Cc2ccccc2)CC1 ?
M1 ag: 0.19; M1 antagonist: -0.23; D1 mod: 1.1; mHtt clearance: 17

What do the screens show for `CN(C)c1ccc(NC(=O)Cn2cc3c(n2)CCCC3)cc1`?
M1 ag: 0.065; M1 antagonist: 0.12; D1 mod: -0.76

What do the screens show for `COc1ccc(C(=O)NCCSc2ccccn2)cc1`?
M1 ag: 0.018; M1 antagonist: 0.25; D1 mod: -5.3*

What do the screens show for `CCOC(=O)c1sc(=S)n(C)c1N`?
M1 ag: 0.26; M1 antagonist: -0.56; D1 mod: 4.5*

How did COc1ccc(NC(=O)C2CCN(S(=O)(=O)c3cccnc3)CC2)cc1Cl do in these assays?
M1 ag: 0.0077; M1 antagonist: -0.49; D1 mod: -0.099

Results for Cc1cccc(S(=O)(=O)C(C#N)c2nc3ccccc3nc2N2CCOCC2)c1 (configuration not stated) ?
M1 ag: -0.82; M1 antagonist: 0.14; D1 mod: -0.31; mHtt clearance: -54

What do the screens show for `CCc1nnc(NC(=O)CSc2nnc(-c3ccc(O)cc3)n2-c2ccccc2)s1`?
M1 ag: 0.71; M1 antagonist: 0.49

How did C=CCCCCCCCCC(=O)NNC1=CC(=O)CC(C)(C)C1 do in these assays?
mHtt clearance: -2

Bioassay records deposited in PubChem BioAssay by several laboratories.
